Assay outcomes (PubChem)
In the library only some 4.1% were active in any assay of this set; here they are far more common.
tim23-1 inh: growth inhibitors of tim23-1 mutant yeast. 1.3% of 330,000 active. S. cerevisiae tim23-1 growth, BacTiter-Glo luminescence, 24 h. AID 463212. inhibition, % at 20 µM;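 active = growth inhibition of the mutant yeast at or above 50%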;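 note: temperature-sensitive mutant grown at 25 °C; plate controls were DMSO-treated mutant yeast for no effect and medium wells lacking yeast for full effect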
tim10-1 inh: growth inhibitors of tim10-1 mutant yeast; 2.2% of 330,000 active; S. cerevisiae tim10-1 ts strain growth, BacTiter-Glo, 24 h; inhibition, % at 20 µM;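 active = inhibition of at least 40%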;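 note: mutant grown at 25 °C; 0% = DMSO wells with yeast and 100% = wells holding no yeast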
NALP1 yeast inh: inhibitors of NALP1 inflammasome in yeast; inhibition, % at 10 µM; 0.61% of 280,000 active; S. cerevisiae NALP1/ASC/caspase-1 growth, X-gal OD620, 72 h; in the data active = inhibition mostly above about 24%, no sharp cut-off; inactive = mostly below about 32%
NLRP3 yeast inh: blocks the NALP3 inflammasome reconstituted in yeast. Yeast reconstituted NLRP3/ASC/caspase-1, beta-gal luminescence, 24 h. inhibition, % at 10 µM. 0.39% of 330,000 active. AID 2825;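 active = inhibition of 50% or more; inactive = inhibition below 50%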;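 note: plate controls were induced DMSO wells for no effect and uninduced yeast grown without galactose for full effect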
TIM10 inh: TIM10 yeast growth inhibition. S. cerevisiae TIM10 strain growth, BacTiter-Glo luminescence, 24 h. inhibition, % at 10 µM. 1.4% of 330,000 active;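 active = inhibition of 40% or more at the single tested concentration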;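 note: wild-type TIM10 isogenic control strain grown at permissive 25 °C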
tim10-1 conf: confirmation of tim10-1 mutant yeast growth inhibitors | inhibition, % at 20 µM | shares compounds with tim10-1 inh | 56% of 7,400 active | S. cerevisiae tim10-1 ts strain growth, BacTiter-Glo, 24 h;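 active = inhibition of yeast growth at or above a set limit in either of two repeat tests at 20 µM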;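 note: tim10-1 mutant grown at permissive 25 °C to find synthetic lethal compounds; 0% = DMSO yeast wells and 100% = medium wells without yeast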
The depositor's hits bear a star; . = no result shown.

SMILES	tim23-1 inh	tim10-1 inh	NALP1 yeast inh	NLRP3 yeast inh	TIM10 inh	tim10-1 conf
CCN(CC)c1ccc(/C=C2\C(=N)N3N=C(CC(=O)N4CCOCC4)SC3=NC2=O)cc1	9	12	11	11	-3	.
COc1ccc(-c2nc(NC(C)=O)sc2-c2ccccc2)cc1	42	42*	-8	2	26	20
O=C1c2ccccc2C(=O)c2[nH]cnc21	.	.	14	.	.	.
COc1ccc(-c2cn(-c3ccc(OC)cc3)c3[n+]2-c2ccccc2CC3)cc1	25	53*	34	7	23	40*
O=C(Nc1nc2ccccc2[nH]1)c1ccccc1F	50	46*	12	26	33	30
CCOC(=O)N1CCN(C(=O)c2ccc(NC(C)=O)cc2)CC1	11	-7	2	11	-8	.
COc1ccc(NC(=O)c2ccc(S(=O)(=O)N(C)c3ccccc3)cc2)cn1	16	9	.	1	9	.
N/C(=N\OC(=O)C1CCCCC1)c1cccc([N+](=O)[O-])c1	31	47*	13	12	26	49*
CC1=NOC(=O)/C1=C\c1ccc(-c2ccc(Br)cc2C(=O)O)o1	15	7	4	8	-4	.
COc1cc(CN2CCN(C(O)(c3ccccc3)c3ccccc3)CC2)cc(OC)c1OC	10	-13	18	15	6	.
CNC(=O)c1ccsc1NC(=O)c1ccc(Cl)s1	49	44*	2	13	21	32*
O=C(COc1coc(CN2CCCc3ccccc32)cc1=O)Nc1ccc([N+](=O)[O-])cc1	-8	-21	.	19	-24	.
O=C(COc1ccccc1)Nc1ccc(S(=O)(=O)N2CCCC2)cc1	27	41*	-4	18	28	31
Cc1sc2ncnc(N/N=C/c3ccccc3O)c2c1C	.	.	122	.	.	.
CCOC(=O)CCNC(=O)N1CCCC(N2CCN(c3ccc(OC)cc3)CC2)C1 (stereo unspecified)	1	-7	20	17	0	.
Cc1ccccc1NC(=O)N1CCN(c2ncccn2)CC1	6	-6	10	1	-8	.
Cc1nnc2ccc(-c3ccc(NS(=O)(=O)c4ccc(Cl)s4)cc3)nn12	10	15	.	18	11	.
COC(=O)c1cc(Br)c(=O)n(Cc2cccnc2)c1	16	8	-4	6	-7	.
CCOC(=O)n1c(=O)n(Cc2ccc(OC)cc2)c2ccccc21	49	50*	12	4	21	46*
Cc1cc(O)c(C(=O)/C=C/c2ccc(C(C)C)cc2)c(=O)o1	43	43*	10	21	31	33*
O=C(CSCC(=O)N1CCCCC1)Nc1nc(-c2ccc(Cl)s2)cs1	43	41*	-9	5	22	36*
c1ccc2c(c1)OCC(c1csc3ncnc(N4CCCCC4)c13)O2 (stereo unspecified)	48	41*	36	-29	29	24
O=C(O)/C=C/c1cn(-c2ccccc2)nc1-c1cccc([N+](=O)[O-])c1	27	17	2	12	-8	.
CC(C)(C)NC(=O)c1ccc(Sc2ccccc2)c([N+](=O)[O-])c1	27	42*	31	25	16	20
CCCNC(=O)c1ccc(C2SCC(=O)N2CCc2ccccc2)cc1 (stereo unspecified)	25	22	35	4	12	.
SMILES	tim23-1 inh	tim10-1 inh	NALP1 yeast inh	NLRP3 yeast inh	TIM10 inh	tim10-1 conf
CCCC(=O)Nc1ccc(C(=O)/C=C/c2ccc(SC)cc2)cc1	42	45*	0	9	29	34*
COc1ccc(C(C(=O)NCC2CCCO2)N(C(=O)CNC(=O)c2ccco2)c2cc(C)ccc2C)cc1OC (stereo unspecified)	10	1	8	-5	-7	.
CC(C)(C)c1cc(=O)[nH]c(SCc2ccccc2)n1	32	41*	10	-6	17	24
COc1ccc(OC2CCN(S(=O)(=O)c3ccc(OC)cc3)CC2)cc1	45	43*	27	26	8	42*
CC(=O)c1ccc(NC(=O)c2ccc(S(=O)(=O)N3CCCC3)cc2)cc1	30	20	14	26	14	.
COc1cccc(Cn2cc(-c3cccc(C(F)(F)F)c3)nn2)c1	-10	42*	-50	8	-1	23
O=C(CN1C(=O)/C(=C\C=C\c2ccccc2)SC1=S)Nc1ccc(F)cc1	7	40*	20	-1	14	23
O=C(NCc1ccco1)c1cccn2c(=O)c3sccc3nc12	16	40*	.	3	21	19
Cc1ccc(-c2nc(-c3ccccn3)no2)cc1[N+](=O)[O-]	18	8	0	18	1	.
CC[C@@H]1C(c2cccc(Cl)c2)=NN(c2ccc(Br)cc2)[C@H]1C(=O)N1CCOC1=O	50	20	.	.	16	.
CCCCNC(=S)N=Nc1c(O)[nH]c2ccccc12	44	47*	0	3	32	41*
CC(=O)Nc1ccc(N=Cc2c(O)ccc3ccccc23)cc1	49	-1	-3	6	3	.
FC(F)(F)c1ccc(N=Cc2sc(N3CCOCC3)nc2-c2ccccc2)cc1	15	22	28	12	7	.
COc1ccc(-c2cc(=O)n(-c3ccc([N+](=O)[O-])cc3)[nH]2)cc1	28	50*	21	17	29	38*
Fc1cccc(-c2cc3nc4c(c(NCc5ccco5)n3n2)CCCC4)c1	50	50*	11	32	27	35*
CCOC(=O)c1cnc2ccc(OCC)cc2c1NCc1ccccc1OC	26	43*	13	18	16	34*
CCc1c(O)cc(=O)n(-c2ccccc2)c1-c1ccccc1	24	21	16	9	27	.
CC(Cc1c[nH]c2ccccc12)C(=O)N1CCN(c2ccccc2F)CC1 (stereo unspecified)	17	97*	3	9	3	19
Cc1ccc(-c2csc3nc4c5ccccc5c(NCCCN5CCOCC5)nn4c(=O)c23)cc1	18	43*	14	9	-1	39*
Cc1cccc(Cc2c(C)nc3c(C(=O)N4CCN(Cc5ccc6c(c5)OCO6)CC4)cnn3c2C)c1	25	42*	-6	12	31	16
CCC(C)(C)NC(=O)CN(C(=O)C(=O)Nc1ccc2c(c1)OCCO2)N1CCOCC1	-2	13	21	11	-7	.
COc1cccc(/C=N/NC(=O)c2ccc(-n3cnnn3)cc2)c1	-3	-14	.	26	-5	.
CN(C)S(=O)(=O)N(CC(=O)Nc1ccc(S(=O)(=O)N2CCCC2)cc1)c1ccccc1	14	26	2	10	10	.
Cc1ccc(/C=N/NC(=O)c2ccncc2)o1	3	-16	-7	14	4	.
O=[N+]([O-])c1ccc(/C=N/Nc2nc(-c3ccccc3)c3cc(Br)ccc3n2)o1	19	-17	25	44	28	.
